PLK1 kinase inh: inhibitors of human PLK1 kinase; inhibition, % at 10 µM; recombinant PLK1 kinase, TR-FRET peptide phosphorylation; P53350; 97,000 tested, 0.53% active;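 active means inhibition of 50% or more in the single-concentration screen; inactive means inhibition below 50%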
CYP2C19 act: increases human CYP2C19 enzyme activity; recombinant CYP2C19, luciferin-H EGE luminescence; hits give high values; 0 = fully inhibited enzyme, 1 = untreated enzyme; 96,000 tested, under 10 active; P33261; activation factor at 5 µM;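 active means activation factor of at least 2 at 5 µM in the primary screen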
Target sequence (P33261 whole entry, looked up): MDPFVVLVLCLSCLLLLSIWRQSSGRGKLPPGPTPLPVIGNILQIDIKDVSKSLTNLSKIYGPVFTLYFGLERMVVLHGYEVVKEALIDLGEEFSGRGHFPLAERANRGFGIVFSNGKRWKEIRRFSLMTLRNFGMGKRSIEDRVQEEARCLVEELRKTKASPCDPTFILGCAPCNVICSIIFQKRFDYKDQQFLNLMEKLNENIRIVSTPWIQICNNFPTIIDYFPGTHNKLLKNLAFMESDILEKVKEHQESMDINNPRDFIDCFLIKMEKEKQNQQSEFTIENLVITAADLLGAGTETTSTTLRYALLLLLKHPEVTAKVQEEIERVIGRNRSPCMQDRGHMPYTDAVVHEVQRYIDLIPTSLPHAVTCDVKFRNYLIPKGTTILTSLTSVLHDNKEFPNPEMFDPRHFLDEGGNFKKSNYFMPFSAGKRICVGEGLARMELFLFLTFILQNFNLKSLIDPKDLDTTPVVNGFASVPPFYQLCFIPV
Plk1 PBD FP: Plk1 (human) PBD binding inhibition. P53350. Plk1 PBD phosphopeptide binding, fluorescence polarization. inhibition, %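 (tested at about 20 µM)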. 97,000 tested, 0.13% active; in the data active means inhibition above about 34%, passing the limit was not always enough
CYP2C9 inh: blocks human cytochrome P450 2C9 | 96,000 tested, 20% active | inhibition, % at 5 µM | P11712 | CYP2C9 Supersomes, luciferin-H conversion, luminescence;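 active means blocking of liver enzyme CYP2C9 beyond about 50% at 5 µM, limit read from the data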
CYP2C9 activ: activators of human CYP2C9. recombinant CYP2C9, luciferin-H conversion, luminescence; hits give high values; factor 1 = untreated enzyme, 0 = blocked. activation factor at 5 µM. 96,000 tested, 1.4% active. AID 1024;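 active means activation factor of 2 or more for CYP2C9 at a 5 µM dose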
CYP2C19 inhib: inhibitors of human CYP2C19. CYP2C19 Supersomes, luciferin-H EGE luminescence, 30 min. inhibition, % at 5 µM. 96,000 tested, 21% active. AID 778;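 active means CYP2C19 inhibition above a set limit at 5 µM in the primary screen, cut at about 50% in these data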
Of the large screens only hits and unclear results are named; the others gave an inactive call. Sampled rows, rich in hits. Any-hit rate of the full collection: about 28%.

COc1ccc(NC(=O)Cn2c(=O)n(CC(=O)NCc3ccco3)c(=O)c3ccccc32)cc1OC	none
Cc1ccnc(NC(=O)C2CCCN(S(=O)(=O)c3cnc[nH]3)C2)c1 (stereo not given)	CYP2C9 inh 58.3
CCCCCC(=O)Nc1cc2[nH]c(=O)cc(COC)c2cc1C	none
CCc1nc2c3cnn(-c4cc(Cl)ccc4C)c3ncn2n1	CYP2C19 inhib 85
Cc1cccc(C2(c3cccc(C)c3)OC(=O)c3ccccc32)c1	CYP2C9 inh 61.8
CC(=O)c1cccc(NC(=O)NC(C)c2ccncc2)c1 (stereo not given)	CYP2C9 inh 94, CYP2C19 inhib 85
CC12CCC(C(=O)NCc3ccc(Cl)cc3)(OC1=O)C2(C)C (stereo not given)	CYP2C19 inhib 84
O=S(=O)(Nc1cccc2nsnc12)c1ccccc1	CYP2C9 inh 86, CYP2C19 inhib 71
CCCCS(=O)(=O)NC1=NCN(CCOC(=O)c2ccccc2)CN1	none (no result: CYP2C19 act, CYP2C9 inh, CYP2C9 activ, CYP2C19 inhib)
CCCc1cc(=O)n2c(nc3ccccc32)[nH]1	none
COc1ccc(S(=O)(=O)Nc2cc(Sc3ncn[nH]3)c(O)c3ccccc23)cc1	CYP2C9 inh 93.9, CYP2C19 inhib 97.3
CN(C)c1ccc(C(c2nnnn2C2CCCCC2)N2CCN(C(=O)c3ccco3)CC2)cc1 (stereo not given)	none (no result: CYP2C19 act, CYP2C9 inh, CYP2C9 activ, CYP2C19 inhib)
O=C1CN(c2nc3ccccc3n3cnnc23)CC(=O)N1CCc1ccccc1	CYP2C9 inh 62.0
O=C(OCc1nnc(-c2ccccc2)o1)c1cn(-c2ccccc2)nc1-c1ccccc1	CYP2C9 inh 91, CYP2C19 inhib 55
COc1ccc(NC2=CC(=O)CC(c3ccccc3)C2)c(OC)c1 (stereo not given)	CYP2C19 inhib 62
CCCCN=C(C)c1c(O)c2ccccc2oc1=O	CYP2C9 inh 56, CYP2C19 inhib 85
C=CCn1c(SCC(=O)Nc2ccccc2)nc2scc(-c3cccs3)c2c1=O	CYP2C9 inh 99.5, CYP2C19 inhib 83.0
CC(NC(=O)c1ccc2c(c1)OCO2)C1CCCO1 (stereo not given)	none (no result: PLK1 kinase inh, Plk1 PBD FP)
CN(C)Cc1cn(CCC(=O)O)c2ccccc12	none (no result: CYP2C19 act, CYP2C9 inh, CYP2C9 activ, CYP2C19 inhib)
O=C(Cn1c(C(=O)NCC2CCCO2)cc2sccc21)c1ccccc1 (stereo not given)	CYP2C9 inh 51
O=C(CSc1nc2ccccc2c(=O)n1CC1CCCO1)NCC1CCCO1 (stereo not given)	none
Cc1noc(C)c1C(=O)N1CCN(CCc2ccccc2)CC1	none
O=C(Oc1ccc(Cl)c2cccnc12)N1CCCCCC1	none (no result: CYP2C19 act, CYP2C9 inh, CYP2C9 activ, CYP2C19 inhib)
O=C(c1cncc(Br)c1)N1CCc2ccccc2C1	CYP2C19 inhib 86
COC(=O)C(C)NS(=O)(=O)c1ccc(NC(C)=O)cc1 (stereo not given)	none
Cc1ccc([N+](=O)[O-])cc1NC1OC(CO)C(O)C1O (stereo not given)	none
COC(=O)c1ccc(NC(=O)CN(Cc2ccc(Cl)cc2)S(C)(=O)=O)cc1	CYP2C9 inh 81.6, CYP2C19 inhib 94.6
CCCN(CCC)CCNC(=O)C1CC(=O)N(c2ccc(OC)cc2)C1c1ccc(OC)cc1 (stereo not given)	none
N#Cc1nc(-c2cccc3ccccc23)oc1N1CCCCC1	none
CC(C)(C)C(=O)CC1(O)C(=O)N(Cc2ccc(Cl)cc2)c2ccccc21 (stereo not given)	none
Cc1csc2ncc(C(=O)N3CCc4ccccc43)c(=O)n12	none (no result: CYP2C19 act, CYP2C9 inh, CYP2C9 activ, CYP2C19 inhib)
O=c1sc2ccccc2n1COc1ccc(Cl)cc1	CYP2C9 inh 94.1, CYP2C19 inhib 99.7
CC(C)(C)N(NC(=O)Nc1ccc(Cl)cc1)C(=O)c1ccccc1	none
CCCn1c(SCC(=O)N2c3ccccc3CC2C)nnc1-c1ccco1 (stereo not given)	none (no result: CYP2C19 act, CYP2C9 inh, CYP2C9 activ, CYP2C19 inhib)
O=C(c1cn(-c2ccccc2)nc1-c1cccs1)N(CCO)Cc1ccccc1	CYP2C9 inh 69, CYP2C19 inhib 75
COc1ccc(CNc2oc(COc3ccccc3Cl)nc2C#N)cc1	none
CCOC(=O)CSCC(=O)Nc1ccc(S(=O)(=O)N2CCCCC2)cc1	CYP2C9 inh 88, CYP2C19 inhib 77
CN1CCN(C(=O)C23CCC(C)(c4nc5ccccc5nc42)C3(C)C)CC1 (stereo not given)	none
COc1ccc(C(=O)C2CN(c3ccccc3)CC2c2ccc(Cl)cc2)cc1 (stereo not given)	CYP2C9 inh 63.1
COc1c(F)c(F)c(C(=O)Nc2ccc(N3CCN(Cc4ccccc4)CC3)cc2)c(F)c1F	CYP2C9 inh 57
COc1ccc(-n2c(=S)[nH]c3cc(C(=O)NCCCN4CCCC4=O)ccc3c2=O)cc1	none
COc1ccc(S(=O)(=O)N(CCCN2CCCC2=O)Cc2cc3c(C)cc(C)cc3[nH]c2=O)cc1	CYP2C9 inh 94, CYP2C19 inhib 65
CCOc1ccc(C(=O)N/N=C/c2ccc(-c3ccc(S(=O)(=O)Nc4ncccn4)cc3)o2)cc1	CYP2C9 inh 72
O=S(=O)(CCc1nnc(-c2ccccc2)o1)c1ccc2ccccc2c1	none
Cc1ccc(NC(=O)C2(S(=O)(=O)c3ccc(C)cc3)CC2)cc1	none
C/C(=N\NC(=O)c1ccc(Cl)cc1)c1ccc(Br)s1	Plk1 PBD FP 67
COc1ccc2c(c1)OC13CCCCC1C2C(C(=O)c1ccccc1)C(=O)N3 (stereo not given)	none
Cc1ccc(NS(=O)(=O)c2ccc(OCC(=O)N3CCOCC3)cc2)cc1	CYP2C19 inhib 56.8
CCOC(=O)CNC(=O)Nc1ccccc1C(=O)OC	none
C=CCn1c(SCc2ccc3c(c2)OCO3)nc2scc(-c3ccco3)c2c1=O	none
Cc1ccc(C(=O)Nc2cccc(C(=O)O)c2)cc1	CYP2C9 inh 54.5, CYP2C19 inhib 87.1
O=C(Nc1cccc(C(F)(F)F)c1)C1CCCN1S(=O)(=O)c1cccc2cccnc12 (stereo not given)	none
COc1ccccc1-c1cc(C(=O)NCc2ccco2)no1	none
CCOc1cccc2c1OC1(C)CC2NC(=O)N1c1cccc(F)c1 (stereo not given)	none
Cc1[nH]c2ccccc2c1Cc1nnc(SCC(N)=O)o1	none (no result: PLK1 kinase inh, Plk1 PBD FP)
Cc1occc1-c1nnc(SCC(=O)N(C)C)o1	none
COCCn1c(SCCCc2ccccc2)nc2c1c(=O)[nH]c(=O)n2C	CYP2C9 inh 59.3 (no result: PLK1 kinase inh, Plk1 PBD FP)
CCC(=O)N(Cc1ccco1)c1nc(-c2cc(OC)ccc2OC)cs1	none (no result: CYP2C19 act, CYP2C9 inh, CYP2C9 activ, CYP2C19 inhib)
CCN1CCN(C(c2ccccn2)c2c(NC(=O)c3ccccc3)sc(C)c2C)CC1 (stereo not given)	none
CC(=O)Nc1ccc(S(=O)(=O)N2CCc3ccccc3C2)cc1	CYP2C19 inhib 65.0
COc1cccc(C(=O)N(Cc2ccc3c(c2)OCO3)Cc2nc3ccccc3c(=O)[nH]2)c1	CYP2C9 inh 81, CYP2C19 inhib 74
Cc1ccnc(NC(=O)c2cccc(NC(=O)COc3ccccc3)c2)c1	none
O=S(=O)(c1ccccc1S(=O)(=O)N1CCCCC1)N1CCCCC1	none
COC(=O)N1CCN(c2ccc(OC)cc2)CC1	none
Cn1nnnc1SCc1nc2ccccc2s1	CYP2C19 inhib 64.2
CC(C)CNC(=O)c1cccc(C(=O)NCC(C)C)c1	none
COc1ccc(CNc2oc(Cc3cccc4ccccc34)nc2C#N)cc1	CYP2C9 inh 96, CYP2C19 inhib 79
Cc1nc2cc(NC(=O)N3c4ccccc4CC3C)ccc2n1C (stereo not given)	none
CC1CCc2nc(NC(=O)CN3CCN(Cc4ccc5c(c4)OCO5)CC3)sc2C1 (stereo not given)	CYP2C9 inh 76, CYP2C19 inhib 72
CSc1ccc(S(=O)(=O)NCCSC(C)(C)C)cc1	CYP2C19 inhib 86

Bioassay records deposited in PubChem BioAssay by several laboratories.
